From PubChem BioAssay (Tox21)
Values joined by “and” are separate entries in the source; they are usually repeats but may differ in a detail not shown here. Equal entries are not always repeated. Results filed as inconclusive are left out. Where a structure was tested more than once in an assay, its records may differ in their call. Active and inactive are the calls of the source. Unless noted, calls come from the whole dose curve; as a rule, active = well fitted curve in the direction sought with a large enough effect in the repeat runs; inconclusive = weak or mixed curves; inactive = no such curve, though single readings can be large; an effect the other way counts as inactive or inconclusive.

Experiments:
[1] = qHTS assay to identify small molecule antagonists of the estrogen receptor alpha (ER-alpha) signaling pathway using the BG1 cell line in the presence of 0.1 nM 17-beta-estradiol - cell viability counter screen (AID 1259241); note: nearly all actives have a fitted effect of over 40% in size; note: potency is the fitted concentration of half-maximal effect
Summary of the method: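 VM7Luc4E2 cells (endogenous ER-alpha, 4×ERE-luciferase), hormone-starved 5 days in charcoal-stripped FBS, were treated with compounds plus 0.1 nM 17beta-estradiol for 22 hr at 37C; viability read in same wells as CellTiter-Fluor live-cell protease fluorescence.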

[2] = qHTS assay to identify small molecule antagonists of the androgen receptor (AR) signaling pathway using the MDA cell line in the presence of 0.5 nM R1881 - cell viability counter screen (AID 1259242); note: nearly all actives have a fitted effect of over 45% in size
Summary of the method: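 MDA-kb2 cells (MMTV-luciferase, AR/GR responsive) were treated with compounds plus 0.5 nM R1881 (final) for 16 hr at 37C, 0% CO2. Viability was then read in the same wells as live-cell protease fluorescence (CellTiter-Fluor, 30 min).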

[3] = target: Estrogen receptor (Homo sapiens) (UniProt P03372); experiment: qHTS assay to identify small molecule antagonists of the estrogen receptor alpha (ER-alpha) signaling pathway using the BG1 cell line in the presence of 0.1 nM 17-beta-estradiol (AID 1259244); note: nearly all actives have a fitted effect of over 50% in size; note: potency is the fitted concentration of half-maximal effect
Summary of the method: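 VM7Luc4E2 cells (endogenous full-length ER-alpha, 4×ERE-luciferase), kept 5 days in phenol red-free, charcoal-stripped FBS medium; 4,000 cells/well. Compounds added with 0.1 nM (final) 17beta-estradiol, 22 hr at 37C; luminescence read with ONE-Glo after 30 min.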

[4] = qHTS assay to identify small molecule phospholipidosis (PLD) inducers (AID 1259344; active = well fitted curve in the direction sought with a large enough effect; an effect the other way counts as inactive or inconclusive)
Summary of the method: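 HepG2 cells, 900/well, treated with compound plus LipidTOX Red for 24 h at 37 C; amiodarone positive and DMSO negative controls. Fixed with paraformaldehyde/Hoechst, then high-content imaging scored LipidTOX pit count and integrated intensity per well and per cell.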

[5] = qHTS assay to identify small molecule HDAC inhibitors (AID 1259364); note: top concentration of the series differs between compounds; nearly all actives have a fitted effect of over 45% in size
Summary of the method: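 Wild-type HCT-116 cells, plated overnight at 37 C, exposed to compounds 2 hr at 37 C; luminogenic HDAC-Glo substrate then added 30 min at room temperature. Luminescence reports relative endogenous class I/II HDAC activity.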

[6] = qHTS assay to identify small molecule HDAC inhibitors - cell viability counter screen (AID 1259365); note: series mostly up to about 92 µM; nearly all actives have a fitted effect of over 50% in size
Summary of the method: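 Wild-type HCT-116 cells were seeded at 1,500 per well, incubated overnight at 37 C, then exposed to compounds in DMSO for 2hr. Viability was read by CellTiter-Glo luminescence after 30min at room temperature.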

[7] = qHTS assay to identify small molecule agonists of the sonic hedgehog signaling (Shh) pathway - cell viability counter screen (AID 1259366); note: nearly all actives have a fitted effect of over 50% in size; note: potency is the fitted concentration of half-maximal effect
Summary of the method: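 NIH/3T3-derived 3T3 Gli1-Luc cells (stable Gli1-responsive firefly luciferase reporter) were seeded, rested 4 hr at 37 C/5% CO2, then exposed to compounds in DMSO for 24 hr; viability was read by CellTiter-Fluor fluorescence in the same wells.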

[8] = qHTS assay to identify small molecule agonists of the sonic hedgehog signaling (Shh) pathway (AID 1259368; calls by dose curve; note: series mostly up to about 92 µM; nearly all actives have a fitted effect of over 15% in size)
Summary of the method: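 NIH/3T3-derived 3T3Gli1-Luc cells with stably integrated Gli1-driven firefly luciferase, 2,000 cells/well, compounds added after 4 hr. Incubated 24 hr at 37C, 5% CO2; luminescence read after 30 min with luciferase reagent at room temperature.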

[9] = qHTS assay to identify small molecule antagonists of the sonic hedgehog signaling (Shh) pathway (AID 1259369; calls by dose curve; note: nearly all actives have a fitted effect of over 45% in size; note: potency is the fitted concentration of half-maximal effect)
Summary of the method: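 NIH/3T3-derived Gli1-Luc reporter cells plated 4 h, dosed with compound, then stimulated with conditioned medium for 24 h at 37 C. Firefly luciferase luminescence read after 30 min with detection reagent at room temperature.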

[10] = target: Estrogen receptor beta (Homo sapiens) (UniProt Q92731); experiment: qHTS assay to identify small molecule antagonists of the estrogen receptor beta (ER-beta) signaling pathway (AID 1259378; active = well fitted inhibition curve with a large enough effect in the signal ratio in the repeat runs, not every such curve was filed as active; the % refers to the signal ratio; note: potency is the fitted concentration of half-maximal effect)
Summary of the method: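 ER-beta-UAS-bla HEK293T cells in 2% charcoal-stripped FBS medium treated with compound plus 1nM final 17-beta-estradiol for 16 hr at 37C. Beta-lactamase reporter read by FRET substrate fluorescence after 2 hours at room temperature.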

[11] = qHTS assay to identify small molecule agonists of the androgen receptor (AR) signaling pathway in the presence of an antagonist - cell viability counter screen (AID 1259379); note: nearly all actives have a fitted effect of over 25% in size; note: potency is the fitted concentration of half-maximal effect
Summary of the method: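 MDA-kb2 cells (MMTV-luciferase, AR/GR), 3,000/well, 5 h attachment, then 3.0 µM nilutamide (final) and compounds at 15 concentrations. Viability by CellTiter-Fluor fluorescence after 16 h at 37 °C, 0% CO2, in the reporter wells.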

[12] = qHTS assay to identify small molecule agonists of the estrogen receptor beta (ER-beta) signaling pathway - cell viability counter screen (AID 1259380); note: nearly all actives have a fitted effect of over 30% in size
Summary of the method: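 ER-beta-UAS-bla HEK293T cells in medium with 2% charcoal-stripped FBS, pre-incubated 6 hr, then treated 16 hr at 37C. Cytotoxicity read in the same wells by CellTiter-Glo luminescence after 30 min at room temperature.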

[13] = qHTS assay to identify small molecule antagonists of the estrogen receptor beta (ER-beta) signaling pathway - cell viability counter screen (AID 1259382); note: series mostly up to about 92 µM; nearly all actives have a fitted effect of over 55% in size
Summary of the method: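 ER-beta-UAS-bla HEK293T cells in 2% charcoal-stripped FBS medium, treated with compound plus 1 nM 17-beta-estradiol for 16 h at 37C. Viability read by CellTiter-Glo luminescence after 30 min at room temperature in the same wells.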

[14] = target: Estrogen receptor (Homo sapiens) (UniProt P03372); experiment: qHTS assay to identify small molecule agonists of the estrogen receptor alpha (ER-alpha) signaling pathway in the presence of an antagonist (AID 1259383; calls by dose curve; note: top concentration of the series differs between compounds; nearly all actives have a fitted effect of over 15% in size)
Summary of the method: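 VM7Luc4E2 cells express endogenous full-length ER-alpha with an ERE-luciferase reporter and were hormone-deprived for 5 days. Compounds at 15 concentrations were added with 10.0nM ICI-182,780 for 22hr at 37C. Luminescence was read with ONE-Glo.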

[15] = target: Thyrotropin receptor (Homo sapiens) (UniProt P16473); experiment: qHTS assay to identify small molecule antagonists of the thyroid stimulating hormone receptor (TSHR) signaling pathway (AID 1259385; calls by dose curve; note: nearly all actives have a fitted effect of over 20% in size)
Summary of the method: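 TSHR-HEK293 cells (800/well) plated 18 h, then compounds with Ro20-1724 and TSH at 1.5 ng/mL final, 30 min at room temperature. cAMP quantified by HTRF (cAMP-d2/anti-cAMP-cryptate, 1 h); 15 concentrations in triplicate.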

[16] = target: Androgen receptor (Homo sapiens) (UniProt P10275); experiment: qHTS assay to identify small molecule antagonists of the androgen receptor (AR) signaling pathway using the MDA cell line in the presence of 0.5 nM R1881 (AID 1259243); note: nearly all actives have a fitted effect of over 50% in size; note: potency is the fitted concentration of half-maximal effect
Summary of the method: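 MDA-kb2 cells (MMTV-luciferase, responsive to AR and GR) at 3,000/well, rested 5 h at 37C, 0% CO2, then given compounds plus 0.5 nM R1881 (final) for 16 hr. Luciferase read with ONE-Glo after 30 min at room temperature.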

[17] = target: Androgen receptor (Homo sapiens) (UniProt P10275); experiment: qHTS assay to identify small molecule agonists of the androgen receptor (AR) signaling pathway in the presence of an antagonist (AID 1259381; calls by dose curve; note: nearly all actives have a fitted effect of over 15% in size; note: potency is the fitted concentration of half-maximal effect)
Summary of the method: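 MDA-kb2 cells carrying MMTV-luciferase (AR/GR responsive), 3,000 cells/well, co-treated with 3.0 uM nilutamide final. Compounds at 15 concentrations, 16 hr at 37C without CO2. Luciferase luminescence read after 30 min with ONE-Glo.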

[18] = qHTS assay to identify small molecule antagonists of the sonic hedgehog signaling (Shh) pathway - cell viability counter screen (AID 1259367); note: nearly all actives have a fitted effect of over 55% in size; note: potency is the fitted concentration of half-maximal effect
Summary of the method: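 NIH/3T3-derived Gli1-Luc reporter cells, 2,000/well, plated 4 hr before compound addition, then stimulated with conditioned medium for 24 hr at 37C. Viability measured in the same wells by CellTiter-Fluor fluorescence, reagent added at 23 hr for 1 hr.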

[19] = qHTS assay to identify small molecule agonists or antagonists of the thyroid stimulating hormone receptor (TSHR) signaling pathway - wild type cell line counter screen (AID 1259384; calls by dose curve)
Summary of the method: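 Wild-type Hek293 cells, 800/well, 18 h at 37C, then compound with Ro20-1724 for 30 min RT. cAMP by HTRF (cAMP-d2/anti-cAMP cryptate), 1 h RT, fluorescence read. 15 concentrations, triplicates.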

[20] = target: Estrogen receptor beta (Homo sapiens) (UniProt Q92731); experiment: qHTS assay to identify small molecule agonists of the estrogen receptor beta (ER-beta) signaling pathway (AID 1259377; active = well fitted activation curve with a large enough effect in the signal ratio in the repeat runs, not every such curve was filed as active; the % refers to the signal ratio)
Summary of the method: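 ER-beta-UAS-bla HEK293T (GripTite) cells carrying a UAS-driven beta-lactamase reporter, in medium with 2% charcoal-stripped FBS, were exposed to compounds for 16 hr at 37C; LiveBLAzer B/G FRET substrate was then added and fluorescence read after 2 hours at room temperature.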

Measured: Potency

Androgen receptor (Homo sapiens), sequence (P10275 whole entry, looked up): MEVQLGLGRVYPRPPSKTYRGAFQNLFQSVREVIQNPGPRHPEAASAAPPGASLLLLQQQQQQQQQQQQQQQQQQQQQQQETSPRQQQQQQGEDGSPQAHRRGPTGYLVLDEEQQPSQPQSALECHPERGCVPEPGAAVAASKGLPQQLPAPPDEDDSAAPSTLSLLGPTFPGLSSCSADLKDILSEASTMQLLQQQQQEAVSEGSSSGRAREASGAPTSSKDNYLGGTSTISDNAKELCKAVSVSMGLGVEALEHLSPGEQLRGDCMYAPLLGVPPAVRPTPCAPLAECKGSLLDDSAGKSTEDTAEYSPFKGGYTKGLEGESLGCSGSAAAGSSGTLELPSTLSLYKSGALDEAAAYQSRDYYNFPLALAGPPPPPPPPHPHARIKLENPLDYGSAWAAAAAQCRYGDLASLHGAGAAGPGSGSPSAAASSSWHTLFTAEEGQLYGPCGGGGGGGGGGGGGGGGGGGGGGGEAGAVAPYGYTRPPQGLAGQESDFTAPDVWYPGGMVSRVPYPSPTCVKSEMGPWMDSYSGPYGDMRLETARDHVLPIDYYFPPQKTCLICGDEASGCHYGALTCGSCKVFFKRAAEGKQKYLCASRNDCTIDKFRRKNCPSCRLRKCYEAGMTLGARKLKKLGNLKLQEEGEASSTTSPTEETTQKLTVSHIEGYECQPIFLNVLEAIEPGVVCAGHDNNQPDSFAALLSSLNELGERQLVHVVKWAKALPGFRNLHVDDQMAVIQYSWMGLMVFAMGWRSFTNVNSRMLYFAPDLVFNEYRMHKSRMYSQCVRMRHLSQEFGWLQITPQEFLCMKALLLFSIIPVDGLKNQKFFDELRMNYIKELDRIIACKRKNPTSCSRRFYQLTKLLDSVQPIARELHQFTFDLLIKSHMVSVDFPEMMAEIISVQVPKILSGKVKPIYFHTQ
Thyrotropin receptor (Homo sapiens), sequence (P16473 whole entry, looked up): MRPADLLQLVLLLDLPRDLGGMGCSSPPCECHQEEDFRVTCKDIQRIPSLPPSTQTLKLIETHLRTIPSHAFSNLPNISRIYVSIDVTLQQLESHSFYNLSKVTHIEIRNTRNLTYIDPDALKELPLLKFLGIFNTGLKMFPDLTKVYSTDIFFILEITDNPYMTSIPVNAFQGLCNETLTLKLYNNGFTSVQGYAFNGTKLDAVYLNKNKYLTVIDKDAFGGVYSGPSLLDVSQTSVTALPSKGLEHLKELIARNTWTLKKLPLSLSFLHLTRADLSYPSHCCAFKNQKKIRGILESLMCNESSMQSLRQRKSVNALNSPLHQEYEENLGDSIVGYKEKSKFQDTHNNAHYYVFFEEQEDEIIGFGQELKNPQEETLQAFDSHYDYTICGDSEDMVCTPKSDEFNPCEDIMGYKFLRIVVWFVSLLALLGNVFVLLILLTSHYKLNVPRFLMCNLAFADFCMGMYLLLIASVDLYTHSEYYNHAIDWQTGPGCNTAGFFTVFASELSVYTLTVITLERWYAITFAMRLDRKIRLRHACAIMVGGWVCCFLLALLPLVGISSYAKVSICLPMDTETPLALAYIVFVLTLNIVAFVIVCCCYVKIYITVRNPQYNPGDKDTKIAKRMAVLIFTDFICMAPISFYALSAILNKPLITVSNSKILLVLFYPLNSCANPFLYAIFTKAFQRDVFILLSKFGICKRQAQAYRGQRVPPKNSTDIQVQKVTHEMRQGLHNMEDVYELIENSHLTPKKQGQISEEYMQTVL
Estrogen receptor beta (Homo sapiens), sequence (Q92731 whole entry, looked up): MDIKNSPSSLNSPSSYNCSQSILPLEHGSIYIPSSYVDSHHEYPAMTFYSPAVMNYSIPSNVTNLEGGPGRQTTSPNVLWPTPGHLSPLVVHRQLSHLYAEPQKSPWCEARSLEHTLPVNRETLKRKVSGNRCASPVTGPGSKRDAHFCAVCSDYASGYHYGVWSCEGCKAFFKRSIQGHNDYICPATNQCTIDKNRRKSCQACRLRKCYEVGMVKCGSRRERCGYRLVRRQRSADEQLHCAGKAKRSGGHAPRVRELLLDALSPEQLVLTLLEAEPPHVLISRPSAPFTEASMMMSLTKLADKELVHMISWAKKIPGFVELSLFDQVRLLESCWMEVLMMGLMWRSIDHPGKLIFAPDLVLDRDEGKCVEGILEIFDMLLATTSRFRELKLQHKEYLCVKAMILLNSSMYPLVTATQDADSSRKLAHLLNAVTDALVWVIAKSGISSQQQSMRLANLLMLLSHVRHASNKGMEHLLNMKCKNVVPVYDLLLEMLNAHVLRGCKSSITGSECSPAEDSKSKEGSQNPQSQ
Estrogen receptor (Homo sapiens), sequence (P03372 whole entry, looked up): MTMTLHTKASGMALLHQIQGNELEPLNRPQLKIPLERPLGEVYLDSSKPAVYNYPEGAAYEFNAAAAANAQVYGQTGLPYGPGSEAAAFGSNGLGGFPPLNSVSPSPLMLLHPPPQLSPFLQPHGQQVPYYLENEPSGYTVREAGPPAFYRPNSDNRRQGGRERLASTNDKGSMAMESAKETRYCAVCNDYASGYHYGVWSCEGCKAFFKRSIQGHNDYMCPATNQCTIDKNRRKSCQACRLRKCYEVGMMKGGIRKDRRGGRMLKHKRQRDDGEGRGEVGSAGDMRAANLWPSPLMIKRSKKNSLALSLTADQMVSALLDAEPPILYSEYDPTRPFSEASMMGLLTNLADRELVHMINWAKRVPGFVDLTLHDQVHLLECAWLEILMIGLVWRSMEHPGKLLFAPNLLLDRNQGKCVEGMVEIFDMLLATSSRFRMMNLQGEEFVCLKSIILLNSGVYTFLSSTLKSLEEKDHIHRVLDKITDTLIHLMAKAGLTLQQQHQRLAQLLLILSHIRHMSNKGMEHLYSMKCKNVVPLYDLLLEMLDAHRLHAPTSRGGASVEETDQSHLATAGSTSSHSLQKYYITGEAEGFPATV

NCCS(=O)(=O)O
25.3 µM (active) and inactive: [11]
not listed: [16] | [17] | [18] | [19] | [20]
inactive: all other assays above

c1ccc2c(c1)[nH]c1ccccc12
active: [16] 8.49 µM and 8.63 µM
not listed: [4] | [15] | [18] | [19] | [20]
inactive: all other assays above

CC[C@]12CCCN3CCc4c(n(c5ccccc45)[C@@](O)(C(=O)OC)C1)[C@@H]32
not listed: [3] | [10] | [14] | [15] | [19] | [20]
inactive: all other assays above

Cc1ccc(S(=O)(=O)NCl)cc1
not listed: [10] | [16] | [17] | [18] | [19] | [20]
inactive: all other assays above

NCCN
not listed: [10] | [16] | [17] | [20]
inactive: all other assays above

C=C1C[C@H]2[C@@H]3C=C(C)C4=CC(=O)CC[C@]4(C)[C@H]3CC[C@]2(C)[C@@]1(OC(C)=O)C(C)=O
19.7 µM (active) and inactive: [9]
active: [17] 39.4 nM and 59.6 nM
not listed: [4] | [15] | [19] | [20]
inactive: all other assays above

FC(F)(F)C(Cl)Br (stereo not drawn)
not listed: [16] | [17] | [20]
inactive: all other assays above

CN(C)/N=N/c1nc[nH]c1C(N)=O
not listed: [16] | [17]
inactive: all other assays above

COc1cc([C@H]2Oc3cc([C@H]4Oc5cc(O)cc(O)c5C(=O)[C@@H]4O)ccc3O[C@@H]2CO)ccc1O
27.2 µM (active) and inactive: [18]
24.3 µM (active) and inactive: [7]
active: [9] 19.3 µM
not listed: [10] | [15] | [16] | [17] | [19] | [20]
inactive: all other assays above

c1ccc2c(c1)ccc1ncccc12
active: [16] 3.83 µM and 5.45 µM
not listed: [4] | [18] | [20]
inactive: all other assays above

CC(=O)Oc1ccc(C(c2ccc(OC(C)=O)cc2)c2ccccn2)cc1
active: [1] 0.75 µM | [16] 171 nM and 1.19 µM | [3] 54.2 nM and 944 nM | [10] 2.16 µM and 3.76 µM
not listed: [11] | [19]
inactive: all other assays above

O=C(O)COCCN1CCN(C(c2ccccc2)c2ccc(Cl)cc2)CC1 (stereo not drawn)
not listed: [16] | [17] | [20]
inactive: all other assays above

CCCCCCCCCCCCO
inactive and 60.4 µM (active): [9]
not listed: [4] | [16] | [17]
inactive: all other assays above
